This is part of a sample that, as a whole, favours compounds with a hit. Of some 83,000 tested, about 20% had one in any assay.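 Treatment: one concentration, 48 hours, 96-well format. Scoring: percent growth, with anything below 10 considered active.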 Values without a mark were called inactive. The source made the active and inactive calls.
Columns and labels:
Test in all cases: NCI-60 one-dose screen, 48 h (100 = growth as untreated, 0 = no growth, -100 = all killed)
Details in all cases: 10 µM unless noted
[1] = test system: DU-145 prostate
[2] = test system: K-562 leukemia
[3] = test system: MALME-3M melanoma
[4] = test system: MDA-MB-231 breast
[5] = test system: RXF 393 renal
[6] = test system: SF-268 CNS
[7] = test system: SF-295 CNS
[8] = test system: SF-539 CNS
[9] = test system: UACC-257 melanoma
[10] = test system: M14 melanoma
[11] = test system: HCT-15 colon
[12] = test system: HT29 colon
[13] = test system: SNB-75 CNS
[14] = test system: SNB-19 CNS
[15] = test system: U251 CNS
[16] = test system: PC-3 prostate
[17] = test system: UACC-62 melanoma
[18] = test system: LOX IMVI melanoma
[19] = test system: SK-MEL-28 melanoma
[20] = test system: SK-MEL-5 melanoma

SMILES | growth [1] | growth [2] | growth [3] | growth [4] | growth [5] | growth [6] | growth [7] | growth [8] | growth [9] | growth [10] | growth [11] | growth [12] | growth [13] | growth [14] | growth [15] | growth [16] | growth [17] | growth [18] | growth [19] | growth [20]
C=CC(=O)Nc1ccc2ncnc(Nc3cccc(NS(=O)(=O)CCC)c3Cl)c2c1 | 37.8% | 67.2% | 7.81% (active) | 24.3% | 15.1% | 48% | 72.9% | 44.4% | 5.07% (active) | 19.6% | 67.9% | 7.98% (active) | 8.28% (active) | 49% | 52.5% | 68% | 6.45% (active) | 40.7% | 15% | –
CNC(=O)c1cc(Oc2ccc3nc(NC(=O)Nc4ccc(F)cc4F)sc3c2)ccn1 | 65.7% | 71.5% | 46.2% | 47.7% | 42.3% | 76.1% | 76.7% | 61.7% | 74.3% | 69.1% | 84% | 58.8% | 19.2% | 71.1% | 37% | 65.9% | 65.1% | 52.1% | 52.1% | –
COc1ccc(NC(=O)CSc2oc(-c3ccccc3)nc2S(=O)(=O)c2ccc(Cl)cc2)c(OC)c1 | 83.1% | 67.4% | 57.6% | 47.5% | 16.3% | 47.1% | 53.6% | 0.354% (active) | 40.7% | 77.3% | 73.7% | 70.3% | -1.47% (active) | 55.4% | 50.6% | 61% | 41.4% | 76.1% | 67.1% | 66.3%
CC/C(=C(/c1ccc(Cl)cc1)c1ccc(OCCN2CCCCCC2)cc1)c1ccccc1 | 97.2% | 19.8% | 98.5% | 83% | 72.5% | 81.6% | 98.3% | 84.3% | 92.4% | 81.6% | 35.3% | 17% | 107% | 83% | 62.4% | 63.3% | 87% | 68.5% | 95.7% | 79.6%
CCCCCCCCOC(=O)c1c(C)[nH]c(/C=C2\N=C(c3ccc[nH]3)C=C2OC)c1C | 23.3% | 10.8% | -42.9% (active) | -5.15% (active) | -19.9% (active) | 24% | -34.7% (active) | 3.4% (active) | -15.2% (active) | -56.1% (active) | 1.19% (active) | -11.2% (active) | -20.8% (active) | 25.4% | -8.43% (active) | 18% | -25.7% (active) | -44.9% (active) | -12.5% (active) | –
CCC(=C(c1ccc(OCCN(CC)CC)cc1)c1ccc(OCCN(CC)CC)cc1)c1ccc(Cl)cc1 | -19.7% (active) | 0.499% (active) | -81.4% (active) | -81.7% (active) | -54.3% (active) | -4.01% (active) | -68.5% (active) | -90.3% (active) | -65% (active) | -79% (active) | -81% (active) | -68% (active) | -73.6% (active) | -56.1% (active) | -87.8% (active) | – | -68.3% (active) | -87% (active) | -86.9% (active) | -98.2% (active)
CC(C)(C)[C@H](OCc1cn([C@H]2C[C@@H](O)[C@@H](CO)O2)c(=O)[nH]c1=O)c1ccc(C#Cc2ccccc2)cc1[N+](=O)[O-] | 86.4% | 60.5% | 84% | 91.7% | 47.2% | 81.5% | 82% | 97.1% | 83.5% | 45.1% | 69.8% | 62.3% | 67% | 82.4% | 68.9% | 19.3% | 66.9% | 84.7% | 101% | –
[2H]C([2H])([2H])Oc1c(F)cccc1/C=C/C(=O)/C=C(O)/C=C/c1cccc(F)c1OC([2H])([2H])[2H] | 103% | 107% | 100% | 109% | 106% | 90.5% | 102% | 101% | 82.7% | 92.9% | 81.4% | 103% | 114% | 94.4% | 87.8% | – | 92% | 85.8% | 98.1% | 101%
COC(=O)[C@@H](Cc1c[nH]c2ccccc12)NC[C@@H](O)CN1C(=O)/C(=C\c2cc(OC)c(OC)c(OC)c2)c2ccccc21 | 75.1% | 36% | 84.8% | 82.5% | 72% | 70.6% | 69.4% | 93.3% | 62.2% | 64.6% | 53.9% | 40.9% | 58.3% | 66.2% | 55.6% | – | 49.8% | 50.9% | 85.5% | 59.8%
O=c1c(/C=C/c2c(O)ccc3ccccc23)nnc2sc(-c3cccc([N+](=O)[O-])c3)nn12 | 44.1% | 50.9% | 72.9% | 30.8% | 74.5% | 40.4% | 43.8% | 53.2% | 54.6% | 52.3% | 29.1% | 88.8% | 51.7% | 50% | 0.449% (active) | – | 32.5% | 33.7% | 54.1% | 65.2%
CC(C)n1nc(-c2ccc3oc(N)nc3c2)c2c(N)ncnc21 | 2.37% (active) | 18.3% | -40.7% (active) | -15.1% (active) | -43.1% (active) | -1.05% (active) | -50.9% (active) | -43.7% (active) | -27.8% (active) | -18.8% (active) | 0.972% (active) | 4.07% (active) | -51.4% (active) | 0.364% (active) | 1.15% (active) | 0.237% (active) | -45% (active) | -16.4% (active) | -24% (active) | –
O=C(Nc1cccc2c1C(=O)c1cccc(NC(=O)c3ccc(C(=O)Nc4cccc5c4C(=O)c4cccc(NC(=O)c6ccccc6)c4C5=O)cc3)c1C2=O)c1ccccc1 | 115% | 93.5% | 101% | 90.4% | 103% | 109% | 108% | 104% | 95.1% | 113% | 105% | 112% | 89.7% | 105% | 101% | – | 89% | 102% | 103% | 105%
CC(=O)Cc1nsc(NC(=O)c2cc(-c3cc(Cl)ccc3Cl)oc2C)n1 | 110% | 102% | 113% | 101% | 103% | 98.8% | 99.6% | 102% | 93.8% | 102% | 103% | 107% | 94.7% | 102% | 97.4% | 96.8% | 95% | 96.3% | 108% | –
Cc1ccc(Nc2nc(N)nc(N)c2N=O)cc1Cl | 73.7% | 69.9% | 82.2% | 95.6% | 91.8% | 65.6% | 105% | 82% | 92.2% | 88.4% | 70.6% | 64.3% | 49.5% | 97.5% | 87% | – | 84.6% | 65.4% | 93.5% | 93.5%
